Assay results published in PubChem BioAssay (Tox21).
Several values for one entry are separate records, joined by “and”; a condition that tells them apart may be missing. Equal values may be shown once. Records with an inconclusive call do not appear. More than one record can exist for a structure, and the calls need not agree. Activity calls are given as the source filed them. Unless noted, calls come from the whole dose curve; as a rule, active = well fitted curve in the direction sought with a large enough effect in the repeat runs; inconclusive = weak or mixed curves; inactive = no such curve, though single readings can be large; an effect the other way counts as inactive or inconclusive.

Assays:
[1] = qHTS assay for small molecule agonists of the p53 signaling pathway (AID 651631; calls by dose curve; note: nearly all actives have a fitted effect of over 15% in size; note: potency is the fitted concentration of half-maximal effect)
How it was run: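 HCT-116 p53RE-bla reporter line, 16 h compound treatment at 37 °C, then fluorescence after 2 h with B/G FRET substrate.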

[2] = qHTS assay for small molecules that induce genotoxicity in human embryonic kidney cells expressing luciferase-tagged ATAD5 (AID 651632); note: nearly all actives have a fitted effect of over 15% in size; note: potency is the fitted concentration of half-maximal effect
How it was run: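 HEK293T cells carrying luciferase-tagged ATAD5 were given compound or DMSO vehicle and incubated 16 hr at 37C, 5% CO2. Luciferase activity was read after 30 min at room temperature with Amplite; a rise signals genotoxic stress.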

[3] = qHTS assay for small molecule agonists of the p53 signaling pathway - cell viability (AID 651633; calls by dose curve;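 note: p53RE-bla HCT reporter cells with a stable beta-lactamase p53 reporter; series mostly up to about 83 µM; nearly all actives have a fitted effect of over 30% in size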)
How it was run: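 p53RE-bla cells were treated with compound for 16 hours at 37 C. Cytotoxicity was then measured as CellTiter-Glo luminescence after 30 min at room temperature.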

[4] = qHTS assay for small molecules that induce genotoxicity in human embryonic kidney cells expressing luciferase-tagged ATAD5 - cell viability (AID 651634; calls by dose curve; note: nearly all actives have a fitted effect of over 25% in size; note: potency is the fitted concentration of half-maximal effect)
How it was run: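 HEK293T cells carrying luciferase-tagged ATAD5, 2,000 cells/well, exposed to compound for 15.5 hr at 37C. Viability read as live-cell protease activity by CellTiter-Fluor fluorescence after 30 min at 37C.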

[5] = qHTS assay for small molecule disruptors of the mitochondrial membrane potential - cell viability (AID 720634; calls by dose curve;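 note: human HepG2 liver cancer cells; series mostly up to about 83 µM; nearly all actives have a fitted effect of over 20% in size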)
How it was run: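 HepG2 cells, 2,000 per well, attached overnight, then treated 1 hr at 37 C, 5% CO2. Viability read as ATP by CellTiter-Glo luminescence after 30 min at room temperature. Read in the same wells as the m-MPI membrane-potential dye assay.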

[6] = qHTS assay for small molecule disruptors of the mitochondrial membrane potential (AID 720635); note: potency is the fitted concentration of half-maximal effect
How it was run: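 HepG2 cells exposed to compound 1 hr at 37C, then Mito-MPS dye 30 min. Ratio read of aggregate (540/590 nm) versus monomer (490/535 nm) fluorescence.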

[7] = qHTS assay to test for compound auto fluorescence at 590 nm (red) in HepG2 cells (AID 720674)
How it was run: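 Seeding: 2,000 HepG2 cells/well, MEM/10% FBS, overnight 37 C. Dosing: compound vs DMSO. Incubation: 1 hr, 37 C, 5% CO2. Read: fluorescence 540 ex/590 em, Rose Bengal sodium as red reference.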

[8] = qHTS assay to test for compound auto fluorescence at 535 nm (green) in HepG2 cells (AID 720675)
[9] = qHTS assay to test for compound auto fluorescence at 460 nm (blue) in HEK293 cells (AID 720678)
How it was run: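 HEK293, 2,000 cells/well, 10% dialyzed FBS; attach 4-5 hr 37C; pin compound or DMSO; o/n 37C/5% CO2; fluorescence 405/460 nm; triamterene-equivalent units.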

[10] = qHTS assay to test for compound auto fluorescence at 590 nm (red) in HEK293 cells (AID 720679)
How it was run: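 Intensity at 540nm excitation and 590nm emission is reported as Rose Bengal sodium-equivalent autofluorescence. Measurements followed overnight exposure (37C, 5% CO2) of HEK293 cells, 2,000 per well, to 23 nL compound.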

[11] = qHTS assay to test for compound auto fluorescence at 535 nm (green) in HEK293 cells (AID 720680)
[12] = qHTS assay to test for compound auto fluorescence at 460 nm (blue) in HEK293 cell free culture (AID 720681)
How it was run: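 Compounds were added to cell-free DMEM with 10% FBS and fluorescence read directly. The blue channel used 405 nm excitation and 460 nm emission, with triamterene as the reference fluorophore.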

[13] = qHTS assay to test for compound auto fluorescence at 535 nm (green) in HEK293 cell free culture (AID 720682)
How it was run: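 Steps: dispense DMEM/10% FBS into empty wells; pin in compound or DMSO; measure fluorescence at 485/535 nm. Values are fluorescein equivalents.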

[14] = qHTS assay to test for compound auto fluorescence at 590 nm (red) in HepG2 cell free culture (AID 720684)
How it was run: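 Compound was pinned into wells holding MEM with 10% FBS and no cells, and red fluorescence was read at Ex/Em 540/590 nm. Signal is expressed as auto fluorescence equivalency relative to Rose Bengal sodium.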

[15] = qHTS assay to test for compound auto fluorescence at 460 nm (blue) in HepG2 cell free culture (AID 720685)
How it was run: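 Compound (23 nL) or DMSO pinned into cell-free MEM with 10% FBS; blue fluorescence read at 405/460 nm excitation/emission, expressed as auto-fluorescence equivalency to triamterene.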

[16] = qHTS assay to test for compound auto fluorescence at 535 nm (green) in HepG2 cell free culture (AID 720686)
[17] = qHTS assay to test for compound auto fluorescence at 460 nm (blue) in HepG2 cells (AID 720687)
How it was run: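 HepG2 cells in MEM with 10% FBS, attached overnight at 37 C, were exposed to compound or DMSO for 1 hr at 37 C, 5% CO2. Blue fluorescence was read at 405/460 nm, with triamterene as reference fluorophore.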

[18] = target: Glucocorticoid receptor (Homo sapiens) (UniProt P04150); assay: qHTS assay to identify small molecule agonists of the glucocorticoid receptor (GR) signaling pathway (AID 720691; active = well fitted activation curve with a large enough effect in the signal ratio in the repeat runs, not every such curve was filed as active; the % refers to the signal ratio)
Sequence of Glucocorticoid receptor (Homo sapiens) (P04150 whole entry, looked up): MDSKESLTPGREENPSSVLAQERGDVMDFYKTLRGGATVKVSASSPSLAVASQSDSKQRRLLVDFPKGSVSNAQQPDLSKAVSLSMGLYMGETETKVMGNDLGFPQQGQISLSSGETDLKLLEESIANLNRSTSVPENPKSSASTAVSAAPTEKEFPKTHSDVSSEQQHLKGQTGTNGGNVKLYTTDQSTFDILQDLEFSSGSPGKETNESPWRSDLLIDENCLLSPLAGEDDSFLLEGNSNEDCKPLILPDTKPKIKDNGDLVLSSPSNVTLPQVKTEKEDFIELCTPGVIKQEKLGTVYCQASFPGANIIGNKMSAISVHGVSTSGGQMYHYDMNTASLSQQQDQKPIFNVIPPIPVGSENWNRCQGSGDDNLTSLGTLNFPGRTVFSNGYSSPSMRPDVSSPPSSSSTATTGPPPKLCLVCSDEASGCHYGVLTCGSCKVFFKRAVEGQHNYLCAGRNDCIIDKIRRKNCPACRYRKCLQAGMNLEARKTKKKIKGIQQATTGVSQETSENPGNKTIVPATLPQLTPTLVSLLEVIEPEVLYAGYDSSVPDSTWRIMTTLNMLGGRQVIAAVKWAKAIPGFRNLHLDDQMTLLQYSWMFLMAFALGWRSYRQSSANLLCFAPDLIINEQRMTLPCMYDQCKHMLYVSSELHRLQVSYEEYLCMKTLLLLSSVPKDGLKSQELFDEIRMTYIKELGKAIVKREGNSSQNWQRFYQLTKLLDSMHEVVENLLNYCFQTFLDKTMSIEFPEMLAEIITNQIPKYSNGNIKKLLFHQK
How it was run: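 GR-bla HeLa cells carrying a GRE-driven beta-lactamase reporter, exposed to compounds for 18 h at 37 C. Reporter activation read as fluorescence after 2 h with LiveBLAzer B/G FRET substrate at room temperature.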

[19] = target: Glucocorticoid receptor (Homo sapiens) (UniProt P04150); assay: qHTS assay to identify small molecule antagonists of the glucocorticoid receptor (GR) signaling pathway (AID 720692; active = well fitted inhibition curve with a large enough effect in the signal ratio in the repeat runs, not every such curve was filed as active; the % refers to the signal ratio; note: potency is the fitted concentration of half-maximal effect)
How it was run: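 GR-bla HeLa cells carrying a GRE-driven beta-lactamase reporter received compound after 4 h plating, then dexamethasone (5 nM final). After 18 h at 37C, the FRET substrate was loaded for 2 h at room temperature and fluorescence read.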

[20] = qHTS assay to test for compound auto fluorescence at 590 nm (red) in HEK293 cell free culture (AID 720683)
How it was run: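 Cell-free wells of DMEM with 10% FBS received compound, and intrinsic fluorescence was read at excitation/emission 540/590 nm. Values expressed as equivalence to Rose Bengal sodium.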
% is set by controls: 0 for no effect and ±100 for the full control effect.

Cc1c(C(=O)NCCO)[n+](=O)c2ccccc2n1[O-]
inactive: Potency [1] | Potency [2] | Potency [3] | Potency [4] | Potency [5] | Potency [6] | outcome [7] | outcome [8] | outcome [9] | outcome [10] | outcome [11] | outcome [12] | outcome [13] | outcome [14] | outcome [15] | outcome [16] | outcome [17] | Potency [18] | Potency [19]

CC(=O)N[C@@H](CC(C)C)C(=O)O
inactive: Potency [1] | Potency [2] | Potency [3] | Potency [4] | Potency [5] | Potency [6] | outcome [7] | outcome [8] | outcome [9] | outcome [10] | outcome [11] | outcome [12] | outcome [13] | outcome [14] | outcome [16] | outcome [17]

O=C1CCC(C2CCCCC2)CC1
inactive: Potency [1] | Potency [2] | Potency [3] | Potency [4] | Potency [5] | Potency [6] | outcome [7] | outcome [8] | outcome [9] | outcome [10] | outcome [11] | outcome [12] | outcome [13] | outcome [14] | outcome [15] | outcome [16] | Potency [18] | Potency [19]

O=C(O)c1ccccc1Nc1cc(Cl)ccc1C(=O)O
inactive: Potency [1] | Potency [2] | Potency [3] | Potency [4] | Potency [5] | Potency [6] | outcome [7] | outcome [8] | outcome [9] | outcome [10] | outcome [11] | outcome [12] | outcome [13] | outcome [20] | outcome [15] | outcome [16] | outcome [17] | Potency [18]

CC(C)(CO)[C@@H](O)C(=O)NCCC(=O)O
inactive: Potency [1] | Potency [2] | Potency [3] | Potency [4] | Potency [5] | Potency [6] | outcome [7] | outcome [8] | outcome [9] | outcome [10] | outcome [11] | outcome [12] | outcome [13] | outcome [14] | outcome [15] | outcome [16]

O=C(O)c1cccc(Cl)c1Cl
inactive: Potency [1] | Potency [2] | Potency [3] | Potency [4] | Potency [5] | Potency [6] | outcome [7] | outcome [8] | outcome [9] | outcome [10] | outcome [12] | outcome [13] | outcome [20] | outcome [14] | outcome [15] | outcome [16] | outcome [17] | Potency [18]

CCCCc1ccc2nc(NC(=O)OC)[nH]c2c1
active: Potency [1] 50.7 nM | Potency [2] 804 nM | Potency [4] 90.2 nM | Potency [6] 254 nM
inactive: Potency [3] | Potency [5] | fluorescence, relative to Rose Bengal [7] -0.46% [at 18.6 µM] | fluorescence, % of fluorescein control [8] 0.0726% [at 18.6 µM] | fluorescence, % of triamterene [9] -0.014% [at 18.6 µM] | fluorescence, % of fluorescent control [10] 0.021% [at 18.6 µM] | fluorescence, % of fluorescein [11] -0.231% [at 18.6 µM] | fluorescence, % of fluorescent control [12] -0.0022% [at 18.6 µM] | activity change [13] 0.0865% [at 18.6 µM] | fluorescence, % of Rose Bengal [14] 0.0227% [at 18.6 µM] | fluorescence, % of fluorescent control [15] -0.0558% [at 18.6 µM] | fluorescence, % of fluorescein control [16] -0.0094% [at 18.6 µM]

Cc1ccc(C=O)s1
inactive: Potency [1] | Potency [2] | Potency [3] | Potency [4] | Potency [5] | Potency [6] | outcome [7] | outcome [8] | outcome [9] | outcome [10] | outcome [11] | outcome [12] | outcome [13] | outcome [14] | outcome [15] | outcome [16] | outcome [17]

C=CC(C)(O)CC/C=C(\C)CCC=C(C)C (centres undefined)
active: Potency [6] 12.4 µM and 27.3 µM
inactive: Potency [1] | Potency [2] | Potency [3] | Potency [4] | Potency [5] | outcome [7] | outcome [8] | outcome [9] | outcome [10] | outcome [11] | outcome [12] | outcome [14] | outcome [15] | outcome [16] | outcome [17] | Potency [18] | Potency [19]

FC(F)(F)C(Cl)(Cl)Cl
inactive: Potency [1] | Potency [2] | Potency [3] | Potency [4] | Potency [5] | Potency [6] | outcome [7] | outcome [8] | outcome [9] | outcome [10] | outcome [11] | outcome [12] | outcome [14] | outcome [15] | outcome [16] | outcome [17]

CCCC1CCC(=O)O1 (centres undefined)
inactive: Potency [1] | Potency [2] | Potency [3] | Potency [4] | Potency [5] | Potency [6] | outcome [7] | outcome [8] | outcome [9] | outcome [10] | outcome [11] | outcome [12] | outcome [13] | outcome [20] | outcome [15] | outcome [16] | outcome [17] | Potency [18] | Potency [19]

CCOc1ccccc1N
inactive: Potency [1] | Potency [2] | Potency [3] | Potency [4] | Potency [5] | Potency [6] | outcome [7] | outcome [8] | outcome [9] | outcome [10] | outcome [11] | outcome [12] | outcome [13] | outcome [20] | outcome [15] | outcome [16] | outcome [17] | Potency [18]

CC(C)C1=CC2=CC[C@@H]3[C@](C)(CCC[C@@]3(C)C(=O)O)[C@H]2CC1
inactive and 54.9 µM (active): Potency [19]
inactive: Potency [1] | Potency [2] | Potency [3] | Potency [4] | Potency [5] | Potency [6] | outcome [7] | outcome [8] | outcome [9] | outcome [10] | outcome [11] | outcome [12] | outcome [13] | outcome [20] | outcome [15] | outcome [16] | Potency [18]

OCc1c2ccccc2cc2ccccc12
inactive: Potency [1] | Potency [2] | Potency [3] | Potency [4] | Potency [5] | outcome [7] | outcome [8] | outcome [9] | outcome [10] | outcome [11] | outcome [12] | outcome [20] | outcome [14] | outcome [15] | outcome [16] | outcome [17]
active: Potency [6] 30700 nM
